Only a selection was taken, and hits are over-represented in it overall.
LASV entry inh: inhibitors of Lassa virus binding or cell entry | Lassa virus pseudotype entry inhibition, cell reporter | Potency, µM (highest dose often 37.9 µM), for the others: at the highest dose activity change, negative = inhibition, hits mostly inhibitors | 300,000 compounds, 1.2% hits; calls by dose curve; tested in HEK293 cells; also: potency is read from the fitted curve at half-maximal effect; % is scaled to controls: 0 for no effect and ±100 for the full control effect; nearly all actives have a fitted effect of over 50% in size
Shiga inhibitor: inhibitors of Shiga toxin in Vero cells; Vero cells, Shiga toxin protein synthesis inhibition reporter; inhibition, % at 38.7 µM; 290,000 compounds, 9.2% hits; AID 2315; in the data active = inhibition mostly above about 28%, no sharp cut-off; inactive = mostly below about 43%; also: 0% is about no effect
Vaccinia mCherry: inhibitors of vaccinia virus infection (mCherry reporter signal); AID 720579; Vaccinia virus mCherry reporter infection, fluorescence; 310,000 compounds, 0.63% hits; Potency, µM (series often up to 36.5 µM), inactives show top-dose activity change, negative = inhibition, hits mostly inhibitors; calls by dose curve; tested in A549 cells; also: potency is read from the fitted curve at half-maximal effect; % is scaled to controls: 0 for no effect and ±100 for the full control effect; nearly all actives have a fitted effect of over 35% in size
Cycloheximide cs: counter-screen for Shiga toxin inhibitors: cycloheximide protein synthesis inhibition; max response, %; cell reporter, cycloheximide protein synthesis inhibition counterscreen; 300,000 compounds, 12% hits; in the data active = max response mostly above about 13%, no sharp cut-off; inactive = mostly below about 14%; also: read at 38.3 µM for the half of the compounds with a filed dose; 0% is about no effect
MARV entry inh: Marburg virus entry inhibition; Marburg virus pseudotyped entry inhibition, cell reporter; Potency, µM (doses to about 37.8 µM), inactives show at the top dose activity change, negative = inhibition, usual class: inhibitors; 300,000 compounds, 1.8% hits; calls by dose curve; tested in HEK293 cells; also: potency is read from the fitted curve at half-maximal effect; % is scaled to controls: 0 for no effect and ±100 for the full control effect
VACV Venus inh: vaccinia inhibition (Venus reporter); Vaccinia virus Venus reporter expression, fluorescence; Potency, µM (titrated, usually from 36.5 µM), for inactives: top-dose activity change, negative = inhibition, actives largely listed as inhibitors; AID 720580; 330,000 compounds, 0.46% hits; calls by dose curve; tested in A549 cells; also: potency is read from the fitted curve at half-maximal effect; % is scaled to controls: 0 for no effect and ±100 for the full control effect; nearly all actives have a fitted effect of over 30% in size
* hit, by the source's call; [ ] = remark or other dose.

Results for CCCCn1c(N)c(N(CC(C)C)C(=O)C2CCN(S(=O)(=O)c3ccc(Cl)cc3)CC2)c(=O)[nH]c1=O ?
LASV entry inh: -1.3%; Vaccinia mCherry: -0.5%; MARV entry inh: 0.1%; VACV Venus inh: -10.9%

How did CC(/C=C/c1ccccc1)=N\Nc1ccccc1[N+](=O)[O-] do in these assays?
LASV entry inh: -4.0%[46.1 µM]; Shiga inhibitor: 89.4*; Vaccinia mCherry: -5.2%; Cycloheximide cs: 31.9*; MARV entry inh: inconclusive; VACV Venus inh: -8.8%

How did COc1cccc(C(=O)NCCC2=CCCCC2)c1 do in these assays?
LASV entry inh: -16.2%; Shiga inhibitor: 74.2*; Vaccinia mCherry: -15.1%; Cycloheximide cs: 30.2*; MARV entry inh: inconclusive; VACV Venus inh: -7.0%

Results for COc1ccc(OC)c(NS(=O)(=O)c2ccc3[nH]c4c(c3c2)CCCCC4)c1 ?
LASV entry inh: -18.3%[46.1 µM]; Vaccinia mCherry: -21.9%; VACV Venus inh: -11.2%

Results for O=C(NC(=S)NCc1cccnc1)c1cccc2ccccc12 ?
LASV entry inh: -11.9%[46.1 µM]; Shiga inhibitor: -7.0; Vaccinia mCherry: -0.8%; Cycloheximide cs: -1.8; MARV entry inh: inconclusive; VACV Venus inh: -11.5%

Results for Cc1ccc(C(=O)OCC(=O)N2CCCc3ccccc32)cc1C ?
LASV entry inh: -2.8%; Vaccinia mCherry: -14.7%; MARV entry inh: 1.5%; VACV Venus inh: -11.9%

What do the screens show for `CCN(CC)CCN1C(=O)C(=O)/C(=C(/O)c2ccc(OC)cc2)C1c1cccs1` (stereo unspecified)?
Shiga inhibitor: 66.5*; Cycloheximide cs: 57.9*

How did NNc1nnc2c3cc(F)ccc3n(CCc3ccccc3)c2n1 do in these assays?
LASV entry inh: inconclusive; Shiga inhibitor: 2.8; Vaccinia mCherry: inconclusive; Cycloheximide cs: -2.3; MARV entry inh: 10µM*; VACV Venus inh: -1.6%

What do the screens show for `C/C(CC(=O)Nc1ccc(N(C)C)cc1)=N\NC(=O)c1ccncc1`?
LASV entry inh: -0.9%; Shiga inhibitor: 28.5; Vaccinia mCherry: -17.1%; Cycloheximide cs: 17.3; MARV entry inh: 4.2%[46.1 µM]; VACV Venus inh: -5.3%

What do the screens show for `O=C(Nc1ccc2c(c1)OCO2)c1ccncc1`?
LASV entry inh: 6.0%; Shiga inhibitor: 18.2; Vaccinia mCherry: -3.0%; Cycloheximide cs: 15.2; MARV entry inh: -0.2%[46.1 µM]; VACV Venus inh: 4.3%

How did O=C(Cc1cccs1)NCc1cn2ccccc2n1 do in these assays?
Shiga inhibitor: -10.0; Vaccinia mCherry: -7.3%; Cycloheximide cs: -1.8; VACV Venus inh: 0.7%

Results for CC1CCc2sc3nc(NCc4ccco4)n4ncnc4c3c2C1 (stereo unspecified) ?
LASV entry inh: 17.5%; Shiga inhibitor: 16.9; Cycloheximide cs: 11.4; MARV entry inh: 0.0%; VACV Venus inh: inconclusive

How did CC(/C=N/NC(=O)c1ccncc1)=C\c1ccccc1 do in these assays?
LASV entry inh: -1.2%; Shiga inhibitor: 52.0*; Vaccinia mCherry: -14.3%; Cycloheximide cs: 22.9*; MARV entry inh: -6.4%; VACV Venus inh: -18.6%

What do the screens show for `CCN(Cc1ccccc1)c1ccc(/C=N/N2CCOCC2)cc1`?
LASV entry inh: -7.6%; Shiga inhibitor: 28.0*; Vaccinia mCherry: -21.0%; Cycloheximide cs: 36.4*; MARV entry inh: inconclusive; VACV Venus inh: -16.0%

What do the screens show for `CCOC(=O)c1c(C)[nH]c2cc(Br)c(O)cc12`?
LASV entry inh: -0.1%; Shiga inhibitor: 65.5*; Cycloheximide cs: 38.1*; MARV entry inh: 2.8%

Results for CCOC(=O)c1c(CN(C)C)oc2cc(CN(C)C)c(O)c(CSc3ccccc3)c12 ?
LASV entry inh: -10.3%; Shiga inhibitor: -15.9; Cycloheximide cs: 8.1; MARV entry inh: 10µM*; VACV Venus inh: -14.0%

How did CSc1ccc(/C=N/Nc2nc(C)cc(=O)[nH]2)cc1 do in these assays?
LASV entry inh: 0.4%; Shiga inhibitor: 28.7; Vaccinia mCherry: -7.7%; Cycloheximide cs: 11.3; MARV entry inh: -4.1%[46.1 µM]; VACV Venus inh: -7.0%

Results for Cc1ccc(C(=O)OCC(=O)N2CCc3ccccc32)cc1 ?
LASV entry inh: inconclusive; Shiga inhibitor: 151.6*; Vaccinia mCherry: -14.3%; Cycloheximide cs: 34.2*; MARV entry inh: -8.6%[46.1 µM]; VACV Venus inh: 3.5%

What do the screens show for `Cc1ccc(N(Cc2cccs2)C(=O)C(C)Oc2ccc(Cl)c(C)c2)cc1` (stereo unspecified)?
LASV entry inh: -3.3%[46.1 µM]; Vaccinia mCherry: -9.1%; MARV entry inh: inconclusive; VACV Venus inh: -14.1%

How did CCOc1ccccc1NC(=O)CSc1c(C)cnc2c1c(=O)n(C)c(=O)n2C do in these assays?
LASV entry inh: 27.3%[46.1 µM]; Vaccinia mCherry: -11.8%; VACV Venus inh: -14.3%

Bioassay records as filed in PubChem.
